Data on five molecules can be found in PubChem BioAssay.

SMILES strings stand for the structures. Activity calls are given as the source filed them. How the calls were made is not given here.

In this experiment the target is Pantothenate synthetase (Mycobacterium tuberculosis (strain ATCC 25618 / H37Rv)) (UniProt P9WIL5). Description: Recombinant Mtb pantothenate synthetase (PanC) inhibitors, coupled enzyme, confirmatory (AID 375).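 Further: 0% = full reaction with vehicle and 100% = no enzyme background.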 As to conditions: coupled enzyme assay; at 10 µM, stronger effect = higher value.
Chain of Pantothenate synthetase (Mycobacterium tuberculosis (strain ATCC 25618 / H37Rv)) (P9WIL5 whole entry, looked up): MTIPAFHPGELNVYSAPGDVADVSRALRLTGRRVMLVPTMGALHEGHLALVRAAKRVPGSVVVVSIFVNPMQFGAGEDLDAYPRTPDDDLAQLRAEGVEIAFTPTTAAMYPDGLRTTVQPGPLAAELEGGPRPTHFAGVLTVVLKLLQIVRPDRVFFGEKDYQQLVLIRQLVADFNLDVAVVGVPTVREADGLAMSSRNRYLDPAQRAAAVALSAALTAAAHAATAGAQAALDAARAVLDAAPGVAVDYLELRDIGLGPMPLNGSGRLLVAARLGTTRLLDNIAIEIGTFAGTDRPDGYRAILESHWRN
Turning to `Cc1cc(C)n2nc(SCC(=O)N(C)c3ccccc3)nc2n1`, the inhibition – broadly, the relative decrease from the control value, in per cent – was 1% (inactive). The figure for `COc1ccc(CNC(=O)C(c2ccco2)N(Cc2cccs2)C(=O)Cc2cccs2)cc1` (stereo not given) is 0% (inactive); for `CCOCCCNC(=O)C(c1ccc(C)cc1)N(Cc1ccc2c(c1)OCO2)C(=O)c1cnccn1` (stereo not given) it is 0% (inactive); for `CCNS(=O)(=O)c1c(C)cc(N2CCCC2=O)cc1C` it is 6% (inactive). As for `COc1ccc(/C=N/n2cc(-c3ccc(OC)cc3)nc2N)cc1`, the inhibition is 0% (inactive).
